Results filed as inconclusive are left out. Where a call stands in place of a potency, no number is given. Activity calls are given as the source filed them. The call rests on the fitted dose curve; in most records, active means well fitted cell-killing curve with a large enough effect; inconclusive means small, poorly fitted or top-dose-only effect, or effect the other way; inactive means no such curve, though single readings can be large or run the other way. Numbered stars: 1 amine (or outer) side, 2 acyl side, 3 side chain; on linkers, the order of the positions; unused ones are H or OH. Bridge positions count the residues as written; N and C are the ends. Square brackets hold non-standard residues; d marks the D form. Peptide text beside a SMILES is read from it. ξ: configuration not given here. X1 = CCCCCCCCCC(=O)[C@H](C(=O)[*:2])[C@@H]1CNC(=O)[C@@H](N[*:1])CS1; Phe(3R-OH) = O=C([C@@H](N[*:1])[C@H](O[*:3])c1ccccc1)[*:2]; NMeTrp(4-OMe) = CN[C@@H](Cc1c[nH]c2cccc(OC)c12)C(=O)O; X4 = O=C(C1CC2(c3ccc(O)cc3)c3ccccc3NC2N1[*:1])[*:2]; ξThr(3R)(O-yl) = C[C@@H](O[*:3])C(N[*:1])C(=O)[*:2]; NMeThr(3ξ) = CN[C@H](C(=O)O)C(C)O; ξW = NC(Cc1c[nH]c2ccccc12)C(=O)O; NMeL = CN[C@@H](CC(C)C)C(=O)O; NMeV = CN[C@H](C(=O)O)C(C)C; ξIle = CC[C@H](C)C(N)C(=O)O; ξY = NC(Cc1ccc(O)cc1)C(=O)O; ξV = CC(C)C(N)C(=O)O
Potency means the concentration at half of the fitted maximal effect.

The test can be described thus: qHTS for Antimalaria activity screened against the NCATS CANVASS Library (AID 1347380). Further: nearly all actives have a fitted effect of over 40% in size. As to conditions: P. falciparum Dd2 growth, SYBR Green fluorescence, 72 h; series mostly up to 28.7 µM. The text has this:
Natural products and their derivatives continue to be wellsprings of nascent therapeutic potential. However, many laboratories have limited resources for biological evaluation, leaving their previously isolated or synthesized compounds largely or completely untested. To address this issue, the Canvass library of natural products was assembled (https://tripod.nih.gov/canvass), in collaboration with academic and industry researchers, for quantitative high-throughput screening (qHTS) across a diverse set of cell-based and biochemical assays. The pure (>85% purity by liquid chromatography/mass spectrometry [LC/MS]) Canvass library of 346 natural products were submitted by 45 academic laboratories and companies around the world. We collected pure natural products to circumvent deconvolution and structure elucidation due to time and resource limitations. The library was formatted into 1536-well plates and evaluated in 50 qHTS (in an 11-pnt concentration series) bioassays with broad scope of disease-relevant mechanisms. The resulting data set from 50 different assays was then systematically analyzed to identify overall trends and specific natural products with interesting biological activities. Reported herein are the results of each individual qHTS and their corresponding assay protocol. The proliferation assay assesses the ability of compounds to inhibit the proliferation and/or have cytotoxic effects (72 hr) against the asexual erythrocytic growth of Plasmodium falciparum Dd2, as determined by a SYBRGreen fluorescence assay. National Center for Advancing Translational Sciences (NCATS), Rockville, MD National Institute of Health (NIH), Bethesda, Maryland
Malaria-screen protocol: Assay adopted from Plouffe et al. 2008 PNAS 105: 9059; PMID: 18579783. 1. In a biosafety cabinet, 3 uL of complete Malaria Growth Media (1x RPMI 1640 with L-glutamine + 5.5 g/L Albumax II + 367 uM Hypoxanthine + 25 mM HEPES + 0.25% Sodium Bicarbonate + 35 uM Gentamicin sulfate) was dispensed into a 1536-well black clear Cyclo-Olefin Polymer plate (Aurora Microplates) using a Multidrop Combi (Thermo Fisher Scientific Inc.). 2. 23 nL of compounds (in DMSO solution) were pin transferred into the assay plates using the Kalypsis pin-tool equipped with a 1536 well pin heads. Dihydroartemisinin (working concentration 29 uM) was used as a control and pin transferred (23 nL) at a titration series, final concentration 56 pM - 1.84 uM. 3. In a biosafety cabinet, five microliter of Malaria-infected RBCs: hematocrit 4% (final concentration of 2.5%), 0.3% parasitemia was added to the assay plates using the Multidrop Combi (Thermo Fisher Scientific Inc.). 4. The assay plates were incubated for 72 hours at 37C, 5% O2, 5% CO2, 90%N2, 95% humidity. 5. In the biosafety cabinet, 2 uL of Lysis buffer (20 mM Tris-HCl + 10 mM EDTA + 0.16% saponin + 1.6% Triton-X + 10x SYBR Green) was added to the assay plates using the Multidrop Combi followed by a 25 sec shake immediately after dispensing. 6. The assay plates we incubated further for 18 hours at 37C, 5%O2, 5% CO2, 90%N2, 95% humidity. 7. The fluorescence signal was read using the EnVision (PerkinElmer) plate reader (bottom read) using a 485/14 nm excitation and 535/25 nm emission filters.
For orientation: In qHTS, concentration-response curves come from the screen itself.
As to `CCCCCCCCCC(=O)[C@@H]1C(=O)N[C@@H](CC(C)C)C(=O)N[C@H](C)C(=O)N2CCC[C@H]2C(=O)N[C@@H](C(C)C)C(=O)N[C@H]2CS[C@H]1CNC2=O` (cyclo(L[dA]PV[X1])), the Potency is 3.3 nM (active).
The value for `O=c1cc(-c2ccc(O)c(O[C@@H]3O[C@H](CO)[C@@H](O)[C@H](O)[C@H]3O)c2)oc2cc(O[C@@H]3O[C@H](CO)[C@@H](O)[C@H](O)[C@H]3O)cc(O)c12` was 4.7 nM (active); that for `C=C1C[C@@]23C=CC(=O)[C@@](C)(CCC(=O)Nc4c(O)ccc(C(=O)O)c4O)C2C[C@@H]1C(O)C3` (stereo not given in full) was “inactive”.
For the compound `C=C(C)CC[C@H](Cc1c(O)cc(O)c2c1O[C@H](c1ccc(O)cc1O)CC2=O)C(=C)C`, the Potency was 5.9 nM (active).
For `O=Cc1ccc2n1C[C@@]1(OC2)O[C@H](CO)[C@@H](O)[C@@H]1O`, the Potency entry is “inactive”.
The value for `CO[C@@H]1C[C@@H](C[C@H]2CC[C@H](C)[C@H]([C@@H](C)C(=O)O)O2)O[C@]2(O[C@](C)([C@H]3CC[C@@](C)([C@@H]4O[C@@H]([C@H]5O[C@](C)(O)[C@H](C)C[C@@H]5C)C[C@@H]4C)O3)C[C@H]2C)[C@@H]1C` was 4.2 nM (active); that for `C=C(NC(=O)c1csc(-c2nc3c(cc2O)-c2nc(cs2)C(=O)NC(C(C)O)C(=O)N/C(=C(\C)O)c2nc(cs2)C(=O)NC2c4nc(cs4)C(=O)NC(COC(=O)c4c5c6c(cccc6n4O)COC(=O)[C@@H](OC4C[C@](C)(O)[C@H](N(C)C)[C@H](C)O4)C2OC5)c2nc-3cs2)n1)C(N)=O` (stereo not given in full) was 334 nM (active); that for `C=CC(=C)CC[C@]1(C)[C@H]2C[C@H](OC(=O)C(C)CC)C=C3[C@H](OC(C)=O)O[C@H](OC(C)=O)[C@@]32[C@H](OC)C[C@@H]1C` (stereo not given in full) was 545 nM (active).
For the compound `C=CC(C)(C)C(=O)[C@@H](C)[C@@H]1CC[C@](C)(C=C)O1`, the Potency result was “inactive”.
The entry for `C[C@H]1C[C@@H]([C@@H]2CC[C@]34O[C@H](CC[C@@]35C[C@H](C)C(=O)O5)CN24)OC1=O` is “inactive”; for `CC1(C)CCC[C@]2(C)[C@@H]1CC[C@@]13C[C@@H](CC[C@H]12)C(C)(O)C3` (stereo not given in full) it is “inactive”.
The value for `C/C=C/c1cc(OC)c2c(c1)[C@@H](C)[C@H](c1ccc(O)c(OC)c1)O2` was “inactive”.
The entry for `CNc1ccc(Cl)cc1C(=O)OC[C@]1(C)[C@H]2CC[C@]3(C)[C@@H](C[C@@H](OC)[C@H](C)[C@H]3C3=C(O)C(=O)OC3O)[C@]2(C)CC[C@H]1O` (stereo not given in full) is “inactive”; for `CC12C[C@]3(O)O[C@@H](O1)[C@]1(COC(=O)c4ccccc4)[C@@H]3CC21OC1OC(CO)C(O)C(O)C1O` (stereo not given in full) it is “inactive”; for `O=Cc1ccc2n1C[C@@]1(C[C@H](O)[C@@H](CO)O1)OC2` it is “inactive”.
As for `CC(=O)O[C@@H]1C=C2C(=O)OC[C@]2(O)[C@@]2(C)CCCC(C)(C)[C@H]12`, the Potency is 18.8 nM (active).
The value for `C=C1C(=O)O[C@H]2[C@H]1CC/C(CO)=C\CC[C@@]1(C)O[C@@H]21` was 8.4 nM (active); that for `CC[C@H](C)[C@H](NC(=O)C(Cc1ccc(O)cc1)NC(=O)C(Cc1c[nH]c2ccccc12)NC(=O)[C@H](C)N)C(=O)N1C(C(=O)NC(Cc2ccc(O)cc2)C(=O)O)CC2(c3ccc(O)cc3)c3ccccc3NC12` (stereo not given in full) (H-A[ξW][ξY]I[X4][ξY]-OH) was “inactive”; that for `COc1cc(O)c2c3c(c(O)cc(C)c13)C(=O)OC2` was “inactive”.
The value for `OCc1ccc2ocnc2c1` was “inactive”; that for `C=C(C)[C@@H]1CC[C@]2(C)CC[C@]3(C)[C@H](CC[C@@H]4[C@@]5(C)CC[C@H](O)C(C)(C)[C@@H]5CC[C@]43C)[C@@H]12` was “inactive”; that for `CCC1=C2CCCN3C(=O)O[C@H]([C@H]1OC(C)=O)[C@H]23` was 5.9 nM (active).
For the compound `C[C@@]12CCC[C@@](C)(C(=O)O)[C@H]1C[C@@H](O)[C@]13C[C@H]4C[C@H](O[C@@]4(C)C1)[C@@H]23`, the Potency result is “inactive”.
The figure for `CCCCCCCCCCCCCCCC(=O)OC/C=C(\C)CCCC(C)CC(C)C(C)C` (stereo not given) is 1.9 nM (active); for `C[C@@H](O)[C@H]1OC(=O)C=C2[C@]3(C)[C@H]4[C@H](OC(=O)[C@@]4(C)[C@@H](O)[C@H]4O[C@H]43)[C@H]3O[C@@]231` it is 594 nM (active).
The value for `O=C(O)CC1OCc2c(O)cccc21` (stereo not given) was “inactive”; that for `C/C(=C\[C@H](C)C(=O)CCCC1CC(=O)NC(=O)C1)C(O)[C@@H](C)[C@H](O)C/C=C/CC/C=C/C(=O)O` (stereo not given in full) was “inactive”; that for `C=C1[C@H]2CC[C@@]3(C=CC(=O)[C@@](C)(CCC(=O)Nc4c(O)ccc(C(=O)O)c4O)C3C2)[C@H]1O` (stereo not given in full) was “inactive”.
The value for `C=C1C[C@@]23C=CC(=O)[C@@](C)(CCC(=O)Nc4c(O)ccc(C(=O)O)c4O)C2C[C@@H]1CC3` (stereo not given in full) was “inactive”; that for `CC(C)(Br)[C@@H](Cl)C[C@H](Br)[C@](C)(Cl)/C=C/Br` was “inactive”.
On to `CN1C(=O)C2C(N=CN2C)N(C)C1=O` (stereo not given), for which the Potency entry was “inactive”.
Consider `COc1ccc2cc(NC(=O)C3=NO[C@H]4[C@H](O)C=C[C@@H](Cl)[C@@]4(O)C3)c(=O)oc2c1OC`, for which the Potency entry was “inactive”.
With `O=c1cc(-c2ccc(O)cc2)oc2c([C@@H]3OC(CO)[C@H](O)[C@@H](O)[C@H]3O)c(O)cc(O)c12` (stereo not given in full), the Potency was 1.3 nM (active).
Take `CCC[C@@H](C)/C=C(\C)[C@H](O)[C@H](C)/C=C/CC[C@@H](O)[C@H](C)[C@H](O)[C@H](C)[C@H](O)[C@H](C)[C@H]1O[C@H]([C@H](C)C(=O)O)CC[C@@H]1C`: the Potency was 5940 nM (active).
The figure for `CC[C@H](C)C(NC(=O)[C@@H](NC)C(C)C)C(=O)NC1C(=O)N(C)[C@@H](C(C)O)C(=O)N[C@@H](C(C)C)C(=O)N(C)[C@@H](CC(C)C)C(=O)NC(C(C)C)C(=O)N(C)[C@@H](C(C)C)C(=O)N(C)[C@@H](Cc2c[nH]c3cccc(OC)c23)C(=O)N[C@@H](C(C)C)C(=O)N[C@@H]([C@H](O)c2ccccc2)C(=O)N[C@@H](C(C)C)C(=O)O[C@@H]1C` (stereo partly drawn) (H-[NMeV][ξIle][ξThr(3R)(O-yl)][NMeThr(3ξ)]V[NMeL][ξV][NMeV][NMeTrp(4-OMe)]V[Phe(3R-OH)]V; ester 3-C) is 3750 nM (active); for `C=C[C@@]1(C)CC[C@@H]([C@H](C)C(=O)/C=C/C(C)C)O1` it is “inactive”; for `CO[C@H]1/C=C/CC[C@@H](S[C@@H]2O[C@H](CO)[C@@H](O)[C@H](O)[C@H]2O)CC(=O)O[C@@H](/C(C)=C/[C@H](C)C(=O)CCCC2CC(=O)NC(=O)C2)[C@@H](C)[C@@H]1O` it is “inactive”.
For the compound `CC(=O)O[C@H]1CC[C@@]2(C)C(CC[C@]3(C)C2CC=C2C4CC(C)(C)CC[C@]4(C)CC[C@]23C)C1(C)C` (stereo not given in full), the Potency entry is “inactive”.
Take `C[C@@H]1O[C@@H](Oc2c(-c3ccc(O)cc3)oc3cc(O)cc(O)c3c2=O)[C@H](O)[C@H](O)[C@H]1O`: the Potency result is “inactive”.
The entry for `Oc1ccc(/C=C2/c3cc(O)cc(O)c3C(c3ccc(O)cc3)[C@H]2c2cc(O)cc(O)c2)cc1` (stereo not given in full) is “inactive”.

The values above are taken from PubChem BioAssay (NCATS).
